# Laboratory results: article PMC7862700, “An all-to-all approach to the identification of sequence-specific readers for epigenetic DNA modifications on cytosine”
# Experiments:
# Experiment in all cases: DAPPL (digital affinity profiling via proximity ligation, sequencing); 10 mM Tris-HCl pH 7.5, 50 mM NaCl, 1 mM DTT, 4% glycerol, room temperature, 30 min; GST-TFs on glutathione beads, 16-mer random dsDNA library, 0.1% formaldehyde crosslink after washing; high values mean tight binding
# FLI1 = biological target: T1, FLI1 (Homo sapiens, UniProt Q01543 1-452); conditions: protein: recombinant; tags: N-terminal GST; dsDNA, one strand shown
# T1 sequence: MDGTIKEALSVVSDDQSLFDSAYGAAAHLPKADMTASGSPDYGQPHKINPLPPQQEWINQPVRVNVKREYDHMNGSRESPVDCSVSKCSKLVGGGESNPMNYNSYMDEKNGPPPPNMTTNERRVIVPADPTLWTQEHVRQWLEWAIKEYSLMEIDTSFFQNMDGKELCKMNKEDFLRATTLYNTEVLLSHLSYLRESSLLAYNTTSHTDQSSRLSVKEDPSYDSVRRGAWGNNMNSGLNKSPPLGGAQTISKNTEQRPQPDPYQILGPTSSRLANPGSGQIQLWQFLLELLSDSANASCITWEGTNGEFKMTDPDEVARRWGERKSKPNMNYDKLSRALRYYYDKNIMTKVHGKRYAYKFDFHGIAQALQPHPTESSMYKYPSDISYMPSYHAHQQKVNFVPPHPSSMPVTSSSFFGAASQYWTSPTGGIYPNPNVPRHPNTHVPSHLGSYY
# In short: (§1)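 Each value of binding signal is a hexamer's read frequency for a factor divided by the same hexamer's frequency in the tag-only sample. Barcoded, bead-captured GST fusions of human transcription factors made in yeast were pooled with that sample and incubated with 200 nmole of a random double-stranded 16-mer DNA library in Tris/NaCl/DTT/glycerol buffer at room temperature for 30 min. Washing, 0.1% formaldehyde crosslinking, proximity ligation, PCR and Illumina NextSeq500 sequencing followed.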
# ELK1 = biological target: T2, ELK1 (Homo sapiens, UniProt P19419 1-428); conditions: protein: recombinant; tags: N-terminal GST; dsDNA, one strand shown
# T2 sequence: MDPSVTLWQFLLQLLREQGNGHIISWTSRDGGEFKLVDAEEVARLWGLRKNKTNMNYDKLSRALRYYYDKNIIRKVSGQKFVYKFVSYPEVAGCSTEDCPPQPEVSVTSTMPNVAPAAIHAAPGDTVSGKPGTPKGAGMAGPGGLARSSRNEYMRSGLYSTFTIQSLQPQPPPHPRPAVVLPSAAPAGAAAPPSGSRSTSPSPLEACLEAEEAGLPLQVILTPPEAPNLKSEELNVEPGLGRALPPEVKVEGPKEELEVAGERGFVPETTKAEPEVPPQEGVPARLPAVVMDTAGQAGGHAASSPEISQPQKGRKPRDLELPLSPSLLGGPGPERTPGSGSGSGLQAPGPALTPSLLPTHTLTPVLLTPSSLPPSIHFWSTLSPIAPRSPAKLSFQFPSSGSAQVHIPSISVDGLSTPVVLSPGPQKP
# In short: as §1
# GABPA = biological target: T3, GABPA (Homo sapiens, UniProt Q06546 1-454); conditions: protein: recombinant; tags: N-terminal GST; dsDNA, one strand shown
# T3 sequence: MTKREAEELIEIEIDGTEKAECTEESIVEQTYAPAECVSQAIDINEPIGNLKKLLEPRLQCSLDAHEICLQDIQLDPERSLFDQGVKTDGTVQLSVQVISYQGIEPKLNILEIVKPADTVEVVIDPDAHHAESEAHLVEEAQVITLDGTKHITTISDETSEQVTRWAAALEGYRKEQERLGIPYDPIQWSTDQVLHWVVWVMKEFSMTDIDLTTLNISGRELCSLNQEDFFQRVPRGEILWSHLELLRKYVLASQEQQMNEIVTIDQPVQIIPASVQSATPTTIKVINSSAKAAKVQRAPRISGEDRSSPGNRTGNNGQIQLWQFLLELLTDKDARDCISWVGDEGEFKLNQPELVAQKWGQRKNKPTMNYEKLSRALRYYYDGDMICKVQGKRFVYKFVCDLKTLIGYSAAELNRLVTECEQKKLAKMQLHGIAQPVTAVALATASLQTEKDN
# In short: as §1
# ERG = biological target: T4, ERG (Homo sapiens, UniProt P11308 1-479); conditions: protein: recombinant; tags: N-terminal GST; dsDNA, one strand shown
# T4 sequence: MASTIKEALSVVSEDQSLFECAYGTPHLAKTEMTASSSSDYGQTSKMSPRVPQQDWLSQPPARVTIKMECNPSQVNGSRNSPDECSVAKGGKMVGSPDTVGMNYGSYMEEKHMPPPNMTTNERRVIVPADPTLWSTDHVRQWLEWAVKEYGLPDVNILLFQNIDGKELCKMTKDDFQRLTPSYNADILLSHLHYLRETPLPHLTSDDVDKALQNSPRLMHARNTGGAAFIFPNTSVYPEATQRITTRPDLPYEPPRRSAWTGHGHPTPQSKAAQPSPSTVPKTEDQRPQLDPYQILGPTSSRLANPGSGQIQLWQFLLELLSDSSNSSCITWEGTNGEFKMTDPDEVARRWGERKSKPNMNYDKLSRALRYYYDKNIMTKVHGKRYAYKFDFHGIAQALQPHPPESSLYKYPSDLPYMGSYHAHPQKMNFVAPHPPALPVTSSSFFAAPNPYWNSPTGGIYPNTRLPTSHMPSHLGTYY
# In short: as §1
# ELF1 = ELF1 (Homo sapiens, UniProt P32519 1-619); conditions: protein: recombinant; tags: N-terminal GST; dsDNA, one strand shown
# Sequence of ELF1 (P32519 whole entry): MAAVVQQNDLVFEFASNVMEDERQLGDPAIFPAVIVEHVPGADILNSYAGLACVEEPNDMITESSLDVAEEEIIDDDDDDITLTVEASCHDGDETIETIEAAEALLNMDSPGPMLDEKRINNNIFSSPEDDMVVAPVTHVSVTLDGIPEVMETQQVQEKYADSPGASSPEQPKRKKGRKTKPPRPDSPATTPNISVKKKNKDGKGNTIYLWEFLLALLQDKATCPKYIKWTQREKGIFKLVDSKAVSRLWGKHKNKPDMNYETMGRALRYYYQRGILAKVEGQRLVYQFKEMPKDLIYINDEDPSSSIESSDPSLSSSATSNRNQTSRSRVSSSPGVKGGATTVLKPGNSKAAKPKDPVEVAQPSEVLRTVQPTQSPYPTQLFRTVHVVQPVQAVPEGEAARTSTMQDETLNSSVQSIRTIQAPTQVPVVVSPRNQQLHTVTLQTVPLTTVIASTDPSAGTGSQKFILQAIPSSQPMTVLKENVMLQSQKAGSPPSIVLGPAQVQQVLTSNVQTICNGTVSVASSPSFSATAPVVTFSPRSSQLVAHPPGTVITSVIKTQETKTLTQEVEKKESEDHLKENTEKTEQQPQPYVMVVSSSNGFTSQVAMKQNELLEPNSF
# In short: as §1
# EHF = biological target: T5, EHF (Homo sapiens, UniProt Q9NZC4 1-300); conditions: protein: recombinant; tags: N-terminal GST; dsDNA, one strand shown
# T5 sequence: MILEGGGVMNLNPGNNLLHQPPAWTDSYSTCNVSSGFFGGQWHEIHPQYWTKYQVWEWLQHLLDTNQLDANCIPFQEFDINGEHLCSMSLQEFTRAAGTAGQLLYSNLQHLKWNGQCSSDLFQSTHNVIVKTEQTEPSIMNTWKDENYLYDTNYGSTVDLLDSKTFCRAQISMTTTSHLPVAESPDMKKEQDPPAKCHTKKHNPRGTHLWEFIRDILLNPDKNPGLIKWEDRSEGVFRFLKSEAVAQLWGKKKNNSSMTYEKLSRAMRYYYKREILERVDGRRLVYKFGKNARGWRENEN
# In short: as §1
# SPI1 = SPI1 (Homo sapiens, UniProt P17947 1-270); conditions: protein: recombinant; tags: N-terminal GST; dsDNA, one strand shown
# In short: as §1
# SPIB = SPIB (Homo sapiens, UniProt Q01892 1-262); conditions: protein: recombinant; tags: N-terminal GST; dsDNA, one strand shown
# Sequence of SPIB (Q01892 whole entry): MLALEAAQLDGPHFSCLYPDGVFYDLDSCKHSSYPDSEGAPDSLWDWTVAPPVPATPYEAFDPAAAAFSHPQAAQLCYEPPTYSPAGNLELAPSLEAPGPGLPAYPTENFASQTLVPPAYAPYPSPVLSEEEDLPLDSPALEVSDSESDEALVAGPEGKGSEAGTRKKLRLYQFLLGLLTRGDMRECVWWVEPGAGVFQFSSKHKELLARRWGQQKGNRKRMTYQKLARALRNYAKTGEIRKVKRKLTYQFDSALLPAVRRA
# In short: as §1
# ELK3 = biological target: T6, ELK3 (Homo sapiens, UniProt P41970 1-407); conditions: protein: recombinant; tags: N-terminal GST; dsDNA, one strand shown
# T6 sequence: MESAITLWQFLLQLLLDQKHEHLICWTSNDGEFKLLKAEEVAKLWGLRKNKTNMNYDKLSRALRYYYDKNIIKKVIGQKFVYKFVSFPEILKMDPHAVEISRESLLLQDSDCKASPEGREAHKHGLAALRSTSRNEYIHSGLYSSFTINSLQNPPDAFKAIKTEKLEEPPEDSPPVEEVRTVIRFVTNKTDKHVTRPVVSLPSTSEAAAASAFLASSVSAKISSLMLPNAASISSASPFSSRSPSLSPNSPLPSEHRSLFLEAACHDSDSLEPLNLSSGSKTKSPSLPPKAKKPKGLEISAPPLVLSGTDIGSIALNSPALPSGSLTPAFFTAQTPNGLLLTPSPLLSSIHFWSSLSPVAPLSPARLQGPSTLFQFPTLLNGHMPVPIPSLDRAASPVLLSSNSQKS
# In short: as §1
# FEV = biological target: T7, FEV (Homo sapiens, UniProt Q99581 1-238); conditions: protein: recombinant; tags: N-terminal GST; dsDNA, one strand shown
# T7 sequence: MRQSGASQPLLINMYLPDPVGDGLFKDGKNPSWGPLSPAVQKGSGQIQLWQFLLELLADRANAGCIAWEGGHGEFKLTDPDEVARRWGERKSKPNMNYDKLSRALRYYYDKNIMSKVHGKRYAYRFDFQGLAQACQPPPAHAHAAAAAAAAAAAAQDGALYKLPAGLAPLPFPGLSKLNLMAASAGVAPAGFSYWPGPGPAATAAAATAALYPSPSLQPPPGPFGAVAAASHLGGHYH
# In short: as §1
# ETV5 = ETV5 (Homo sapiens, UniProt P41161 1-510); conditions: protein: recombinant; tags: N-terminal GST; dsDNA, one strand shown
# Sequence of ETV5 (P41161 whole entry): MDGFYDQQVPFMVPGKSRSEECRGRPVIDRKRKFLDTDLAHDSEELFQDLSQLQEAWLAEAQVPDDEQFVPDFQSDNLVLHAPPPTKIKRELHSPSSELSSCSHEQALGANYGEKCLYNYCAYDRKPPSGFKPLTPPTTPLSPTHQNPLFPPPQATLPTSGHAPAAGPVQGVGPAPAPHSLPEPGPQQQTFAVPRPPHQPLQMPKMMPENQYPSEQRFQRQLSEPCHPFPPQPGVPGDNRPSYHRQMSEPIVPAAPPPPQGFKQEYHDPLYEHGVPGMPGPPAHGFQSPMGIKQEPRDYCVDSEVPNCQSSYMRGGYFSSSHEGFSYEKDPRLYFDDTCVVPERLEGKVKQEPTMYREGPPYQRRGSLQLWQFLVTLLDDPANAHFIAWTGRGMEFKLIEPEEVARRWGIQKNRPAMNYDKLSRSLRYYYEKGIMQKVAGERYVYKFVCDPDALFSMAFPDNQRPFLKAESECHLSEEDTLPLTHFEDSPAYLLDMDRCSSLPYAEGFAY
# In short: as §1
# HSF1 = HSF1 (Homo sapiens, UniProt Q00613 1-529); conditions: protein: recombinant; tags: N-terminal GST; chain copies: 3; dsDNA, one strand shown
# Sequence of HSF1 (Q00613 whole entry): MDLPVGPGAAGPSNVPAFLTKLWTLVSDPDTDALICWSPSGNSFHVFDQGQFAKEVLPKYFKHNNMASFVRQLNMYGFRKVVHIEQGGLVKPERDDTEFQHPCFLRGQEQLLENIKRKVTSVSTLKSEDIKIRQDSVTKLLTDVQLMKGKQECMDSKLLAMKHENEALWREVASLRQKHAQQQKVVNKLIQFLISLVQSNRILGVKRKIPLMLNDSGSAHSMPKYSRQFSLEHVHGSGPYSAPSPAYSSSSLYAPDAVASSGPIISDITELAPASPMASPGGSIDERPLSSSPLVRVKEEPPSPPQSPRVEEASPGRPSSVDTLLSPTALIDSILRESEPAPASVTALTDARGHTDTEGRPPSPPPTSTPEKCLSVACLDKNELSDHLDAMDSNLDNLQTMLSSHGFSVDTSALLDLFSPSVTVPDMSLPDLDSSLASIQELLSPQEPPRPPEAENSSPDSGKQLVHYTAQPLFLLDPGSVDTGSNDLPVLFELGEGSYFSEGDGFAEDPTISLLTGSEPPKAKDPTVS
# In short: as §1
# SPIC = biological target: T8, SPIC (Homo sapiens, UniProt Q8N5J4 1-248); conditions: protein: recombinant; tags: N-terminal GST; dsDNA, one strand shown
# T8 sequence: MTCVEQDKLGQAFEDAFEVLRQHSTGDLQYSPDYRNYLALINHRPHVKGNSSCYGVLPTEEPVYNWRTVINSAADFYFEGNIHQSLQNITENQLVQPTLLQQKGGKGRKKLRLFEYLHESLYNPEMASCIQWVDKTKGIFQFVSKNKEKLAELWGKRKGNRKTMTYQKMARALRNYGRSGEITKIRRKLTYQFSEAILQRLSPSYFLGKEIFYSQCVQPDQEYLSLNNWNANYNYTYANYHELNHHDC
# In short: as §1
# ELF4 = ELF4 (Homo sapiens, UniProt Q99607 1-663); conditions: protein: recombinant; tags: N-terminal GST; dsDNA, one strand shown
# Sequence of ELF4 (Q99607 whole entry): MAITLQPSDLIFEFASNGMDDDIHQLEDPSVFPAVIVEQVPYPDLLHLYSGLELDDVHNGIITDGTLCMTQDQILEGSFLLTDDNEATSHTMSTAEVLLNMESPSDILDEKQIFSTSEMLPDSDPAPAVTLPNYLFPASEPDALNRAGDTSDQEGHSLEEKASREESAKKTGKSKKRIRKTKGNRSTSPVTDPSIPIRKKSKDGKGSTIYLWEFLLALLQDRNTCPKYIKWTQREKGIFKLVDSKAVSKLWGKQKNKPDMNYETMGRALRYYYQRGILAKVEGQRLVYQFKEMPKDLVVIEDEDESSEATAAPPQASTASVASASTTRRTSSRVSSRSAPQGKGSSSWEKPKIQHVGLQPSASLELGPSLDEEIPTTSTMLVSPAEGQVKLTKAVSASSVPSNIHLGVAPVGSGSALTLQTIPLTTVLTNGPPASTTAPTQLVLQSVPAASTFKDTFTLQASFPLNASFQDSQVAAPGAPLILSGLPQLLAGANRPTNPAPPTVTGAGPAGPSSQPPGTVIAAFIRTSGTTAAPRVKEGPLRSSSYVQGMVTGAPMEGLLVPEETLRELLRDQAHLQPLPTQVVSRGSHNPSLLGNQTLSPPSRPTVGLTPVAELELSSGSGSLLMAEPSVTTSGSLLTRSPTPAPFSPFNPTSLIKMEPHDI
# In short: as §1
# ELK4 = biological target: T9, ELK4 (Homo sapiens, UniProt P28324-2 1-405); conditions: protein: recombinant; tags: N-terminal GST; dsDNA, one strand shown
# T9 sequence: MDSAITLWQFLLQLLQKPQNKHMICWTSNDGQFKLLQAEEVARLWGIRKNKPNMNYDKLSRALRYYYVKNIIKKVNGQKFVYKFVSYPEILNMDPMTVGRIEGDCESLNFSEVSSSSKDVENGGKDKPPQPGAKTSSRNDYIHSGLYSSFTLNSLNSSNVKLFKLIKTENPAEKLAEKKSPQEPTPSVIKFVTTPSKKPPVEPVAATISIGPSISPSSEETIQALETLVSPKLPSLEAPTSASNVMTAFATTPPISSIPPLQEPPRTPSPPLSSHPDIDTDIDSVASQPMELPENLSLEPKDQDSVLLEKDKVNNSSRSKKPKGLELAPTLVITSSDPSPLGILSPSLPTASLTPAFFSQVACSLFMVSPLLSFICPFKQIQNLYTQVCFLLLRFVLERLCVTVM
# In short: as §1
# ETV2 = biological target: T10, ETV2 (Homo sapiens, UniProt O00321 1-342); conditions: protein: recombinant; tags: N-terminal GST; dsDNA, one strand shown
# T10 sequence: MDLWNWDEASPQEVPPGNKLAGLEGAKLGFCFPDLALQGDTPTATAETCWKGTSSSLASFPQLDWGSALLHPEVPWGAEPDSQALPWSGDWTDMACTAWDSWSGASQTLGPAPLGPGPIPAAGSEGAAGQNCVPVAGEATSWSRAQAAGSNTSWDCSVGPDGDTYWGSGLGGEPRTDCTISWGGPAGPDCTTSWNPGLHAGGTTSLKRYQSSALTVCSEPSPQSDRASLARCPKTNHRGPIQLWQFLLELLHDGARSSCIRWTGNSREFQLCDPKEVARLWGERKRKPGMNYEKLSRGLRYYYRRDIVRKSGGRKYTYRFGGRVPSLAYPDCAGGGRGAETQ
# In short: as §1
# ELF3 = biological target: T11, ELF3 (Homo sapiens, UniProt P78545 1-371); conditions: protein: recombinant; tags: N-terminal GST; dsDNA, one strand shown
# T11 sequence: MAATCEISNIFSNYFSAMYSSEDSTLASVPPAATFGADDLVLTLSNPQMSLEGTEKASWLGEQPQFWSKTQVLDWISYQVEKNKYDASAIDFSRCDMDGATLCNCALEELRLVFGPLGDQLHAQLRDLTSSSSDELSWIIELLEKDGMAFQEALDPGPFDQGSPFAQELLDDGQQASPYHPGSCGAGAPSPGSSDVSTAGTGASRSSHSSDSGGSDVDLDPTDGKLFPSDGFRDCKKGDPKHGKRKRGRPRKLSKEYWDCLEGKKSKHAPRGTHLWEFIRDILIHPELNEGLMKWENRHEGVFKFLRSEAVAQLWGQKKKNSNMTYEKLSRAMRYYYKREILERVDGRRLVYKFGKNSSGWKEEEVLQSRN
# In short: as §1
# CRX = CRX (Homo sapiens, UniProt O43186 1-299); conditions: protein: recombinant; tags: N-terminal GST; dsDNA, one strand shown
# Sequence of CRX (O43186 whole entry): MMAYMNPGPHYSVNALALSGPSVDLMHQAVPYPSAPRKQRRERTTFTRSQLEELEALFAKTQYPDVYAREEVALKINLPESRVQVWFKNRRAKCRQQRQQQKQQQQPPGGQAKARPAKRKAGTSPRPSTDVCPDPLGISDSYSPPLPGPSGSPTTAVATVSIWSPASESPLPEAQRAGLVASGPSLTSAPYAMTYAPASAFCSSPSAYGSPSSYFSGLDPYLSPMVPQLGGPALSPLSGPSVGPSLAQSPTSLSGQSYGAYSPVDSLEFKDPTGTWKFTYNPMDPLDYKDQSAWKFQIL
# In short: as §1
# ETV1 = ETV1 (Homo sapiens, UniProt P50549 1-477); conditions: protein: recombinant; tags: N-terminal GST; dsDNA, one strand shown
# Sequence of ETV1 (P50549 whole entry): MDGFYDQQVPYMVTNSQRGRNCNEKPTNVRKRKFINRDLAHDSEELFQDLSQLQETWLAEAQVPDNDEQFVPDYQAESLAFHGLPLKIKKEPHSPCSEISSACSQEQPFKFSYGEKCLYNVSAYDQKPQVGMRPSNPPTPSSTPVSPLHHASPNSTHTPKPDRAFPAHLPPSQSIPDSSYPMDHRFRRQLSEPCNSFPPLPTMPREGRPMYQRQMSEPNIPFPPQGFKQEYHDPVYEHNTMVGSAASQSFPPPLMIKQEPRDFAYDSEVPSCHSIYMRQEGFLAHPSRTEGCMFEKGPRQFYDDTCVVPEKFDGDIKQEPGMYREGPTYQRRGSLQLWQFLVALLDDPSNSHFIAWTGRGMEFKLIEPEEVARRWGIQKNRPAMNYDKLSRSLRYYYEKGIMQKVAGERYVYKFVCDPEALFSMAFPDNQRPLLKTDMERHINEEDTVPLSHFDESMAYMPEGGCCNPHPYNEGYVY
# In short: as §1
sequence,measurement,setting,value
CTAGCT,binding signal,FLI1,"1.36 fold enrichment (6-mer frequency, TF over GST control)"
same,binding signal,ELK1,"1.37 fold enrichment (6-mer frequency, TF over GST control)"
same,binding signal,GABPA,"1.3 fold enrichment (6-mer frequency, TF over GST control)"
same,binding signal,ERG,"1.3 fold enrichment (6-mer frequency, TF over GST control)"
same,binding signal,ELF1,"1.31 fold enrichment (6-mer frequency, TF over GST control)"
same,binding signal,EHF,"1.29 fold enrichment (6-mer frequency, TF over GST control)"
same,binding signal,SPI1,"1.33 fold enrichment (6-mer frequency, TF over GST control)"
same,binding signal,SPIB,"1.34 fold enrichment (6-mer frequency, TF over GST control)"
same,binding signal,ELK3,"1.39 fold enrichment (6-mer frequency, TF over GST control)"
same,binding signal,FEV,"1.29 fold enrichment (6-mer frequency, TF over GST control)"
same,binding signal,ETV5,"1.31 fold enrichment (6-mer frequency, TF over GST control)"
same,binding signal,HSF1,"1.53 fold enrichment (6-mer frequency, TF over GST control)"
same,binding signal,SPIC,"1.59 fold enrichment (6-mer frequency, TF over GST control)"
same,binding signal,ELF4,"1.29 fold enrichment (6-mer frequency, TF over GST control)"
same,binding signal,ELK4,"1.35 fold enrichment (6-mer frequency, TF over GST control)"
same,binding signal,ETV2,"1.31 fold enrichment (6-mer frequency, TF over GST control)"
same,binding signal,ELF3,"1.07 fold enrichment (6-mer frequency, TF over GST control)"
same,binding signal,CRX,"1.31 fold enrichment (6-mer frequency, TF over GST control)"
same,binding signal,ETV1,"1.24 fold enrichment (6-mer frequency, TF over GST control)"
